Active and inactive are the calls of the source. The call rests on the fitted dose curve.
Conditions: Ebola virus entry assay, blue channel fluorescence

| Structure (SMILES) | outcome | AC50 |
| --- | --- | --- |
| COc1cc([C@@H]2c3cc4c(cc3[C@@H](O[C@@H]3O[C@@H]5CO[C@@H](c6cccs6)O[C@@H]5[C@H](O)[C@@H]3O)[C@H]3COC(=O)[C@H]23)OCO4)cc(OC)c1O | inactive |  |
| Cc1nnc2n1-c1ccc(Cl)cc1C(c1ccccc1)=NC2 | inactive |  |
| CCC(=O)OC(OP(=O)(CCCCc1ccccc1)CC(=O)N1C[C@H](C2CCCCC2)C[C@H]1C(=O)O)C(C)C (some centres not stated) | inactive |  |
| COc1ccnc(CS(=O)c2nc3cc(OC(F)F)ccc3[nH]2)c1OC (configuration not stated) | inactive |  |
| O=C(O[C@H]1CN2CCC1CC2)N1CCc2ccccc2[C@@H]1c1ccccc1 |  | 10 µM (active) |
| C[C@]12CCC(=O)C=C1CC[C@H]1[C@@H]3CC[C@](O)(C(=O)CO)[C@@]3(C)C[C@H](O)[C@@]12F | inactive |  |
| CN(C)CCc1c[nH]c2ccc(Cn3cncn3)cc12 | inactive |  |

Source: PubChem BioAssay (NCATS)
